Data published in PubChem BioAssay AID1159580 (chemical genetic matrix, 2015).
The campaign covered roughly 5,500 compounds. About 2,000 (36%) were called active. About 18% were inconclusive and are not listed. The list shows a part of the results. Values without a mark were called inactive. Cut-off read from the data, not from the text of the source: active = normalized growth mostly below about 0.91 (no sharp cut-off); inconclusive = no clear call, values can overlap the other calls; inactive = mostly above about 0.92.

Assay: chemical genetic growth profiling, strain panel (AID 1159580);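 note: tested at 20 µM; growth read once vehicle control cultures reached saturation at 30 °C; 1 = growth at the plate median or of vehicle wells; lower values mean less growth of the strain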
Conditions: S. cerevisiae deletion strains, growth OD

CO/N=C1/CN(c2nc3c(cc2F)c(=O)c(C(=O)O)cn3C2CC2)CC1CN (centres undefined)
normalized growth (locus YAL021C, strain ccr4, hits give low values): 1
normalized growth (locus YAL026C, strain drs2, hits give low values): 1.02
normalized growth (locus YAL030W, strain snc1, hits give low values): 0.992
normalized growth (locus YBL061C, strain skt5, hits give low values): 0.99
normalized growth (locus YBR009C, strain hhf1, hits give low values): 0.953
normalized growth (locus YBR023C, strain chs3, hits give low values): 1.02
normalized growth (locus YBR171W, strain sec66, hits give low values): 1.02
normalized growth (locus YBR231C, strain swc5, hits give low values): 0.998
normalized growth (locus YBR279W, strain paf1, hits give low values): 1.02
normalized growth (locus YCL011C, strain gbp2, hits give low values): 1.01
normalized growth (locus YCL016C, strain dcc1, hits give low values): 0.973
normalized growth (locus YCL069W, strain vba3, hits give low values): 1.02
normalized growth (locus YCR088W, strain abp1, hits give low values): 1.02
normalized growth (locus YDL005C, strain med2, hits give low values): 1.04
normalized growth (locus YDL040C, strain nat1, hits give low values): 1
normalized growth (locus YDR001C, strain nth1, hits give low values): 1.02
normalized growth (locus YDR069C, strain doa4, hits give low values): 0.979
normalized growth (locus YDR137W, strain rgp1, hits give low values): 1.07
normalized growth (locus YDR159W, strain sac3, hits give low values): 0.975
normalized growth (locus YDR195W, strain ref2): 0.979
normalized growth (locus YDR297W, strain sur2, hits give low values): 1
normalized growth (locus YDR334W, strain swr1, hits give low values): 1.02
normalized growth (locus YDR335W, strain msn5, hits give low values): 1.01
normalized growth (locus YDR392W, strain spt3, hits give low values): 0.937
normalized growth (locus YEL003W, strain gim4, hits give low values): 1.03
normalized growth (locus YEL037C, strain rad23, hits give low values): 1.02
normalized growth (locus YEL061C, strain CIN8 (second series), hits give low values): 1.01
normalized growth (locus YER015W, strain faa2, hits give low values): 1.01
normalized growth (locus YER016W, strain bim1, hits give low values): 1.04
normalized growth (locus YER111C, strain swi4, hits give low values): 1.03
normalized growth (locus YER155C, strain BEM2 (second series), hits give low values): 0.977
normalized growth (locus YFR010W, strain ubp6, hits give low values): 0.982
normalized growth (locus YGL167C, strain pmr1, hits give low values): 1.01
normalized growth (locus YGL173C, strain kem1, hits give low values): 0.987
normalized growth (locus YGL227W, strain vid30, hits give low values): 1.01
normalized growth (locus YGL240W, strain doc1, hits give low values): 0.967
normalized growth (locus YGL253W, strain hxk2, hits give low values): 1.02
normalized growth (locus YHR013C, strain ard1, hits give low values): 1.02
normalized growth (locus YHR027C, strain rpn1, hits give low values): 1
normalized growth (locus YHR030C, strain SLT2, hits give low values): 0.983
normalized growth (locus YHR079C, strain IRE1, hits give low values): 0.949
normalized growth (locus YHR142W, strain chs7, hits give low values): 1.02
normalized growth (locus YJL092W, strain hpr5, hits give low values): 0.973
normalized growth (locus YJL095W, strain BCK1 (second series), hits give low values): 0.992
normalized growth (locus YJL095W, strain BCK1, hits give low values): 0.98
normalized growth (locus YJL115W, strain asf1, hits give low values): 0.956
normalized growth (locus YJL129C, strain trk1, hits give low values): 0.997
normalized growth (locus YJL154C, strain vps35, hits give low values): 1.02
normalized growth (locus YJL164C, strain tpk1, hits give low values): 0.985
normalized growth (locus YJL166W, strain qcr8, hits give low values): 0.998
normalized growth (locus YJL187C, strain SWE1, hits give low values): 0.998
normalized growth (locus YJR066W, strain TOR1, hits give low values): 0.949
normalized growth (locus YKL160W, strain elf1, hits give low values): 1.02
normalized growth (locus YKR026C, strain gcn3, hits give low values): 1.01
normalized growth (locus YKR091W, strain srl3, hits give low values): 1.01
normalized growth (locus YLL001W, strain dnm1, hits give low values): 0.98
normalized growth (locus YLL026W, hits give low values): 1.01
normalized growth (locus YLL041C, strain sdh2, hits give low values): 1.02
normalized growth (locus YLR027C, strain aat2, hits give low values): 1.01
normalized growth (locus YLR113W, strain HOG1, hits give low values): 0.999
normalized growth (locus YLR221C, strain rsa3, hits give low values): 0.98
normalized growth (locus YLR258W, strain gsy2, hits give low values): 1.02
normalized growth (locus YLR262C, strain YPT6 (second series), hits give low values): 0.978
normalized growth (locus YLR320W, strain mms22, hits give low values): 0.707 (active)
normalized growth (locus YLR342W, strain FKS1, hits give low values): 0.958
normalized growth (locus YLR357W, strain rsc2, hits give low values): 0.981
normalized growth (locus YLR370C, strain arc18, hits give low values): 1.02
normalized growth (locus YLR384C, strain iki3, hits give low values): 1.01
normalized growth (locus YML120C, strain ndi1, hits give low values): 0.998
normalized growth (locus YMR058W, strain fet3, hits give low values): 0.816 (active)
normalized growth (locus YMR125W, strain sto1, hits give low values): 1.02
normalized growth (locus YMR129W, hits give low values): 1.01
normalized growth (locus YMR205C, strain PFK2, hits give low values): 1.01
normalized growth (locus YMR231W, strain pep5, hits give low values): 1.01
normalized growth (locus YNL071W, strain lat1, hits give low values): 1.02
normalized growth (locus YNL183C, strain NPR1, hits give low values): 0.903
normalized growth (locus YNL209W, strain ssb2, hits give low values): 1.01
normalized growth (locus YNL248C, strain rpa49, hits give low values): 1.02
normalized growth (locus YNL322C, strain KRE1 (second series), hits give low values): 1.03
normalized growth (locus YNR049C, strain mso1, hits give low values): 1.01
normalized growth (locus YOR001W, strain rrp6, hits give low values): 1.01
normalized growth (locus YOR070C, strain gyp1, hits give low values): 1
normalized growth (locus YOR080W, strain dia2, hits give low values): 0.974
normalized growth (locus YOR083W, strain WHI5, hits give low values): 0.987
normalized growth (locus YOR106W, strain vam3, hits give low values): 0.993
normalized growth (locus YOR231W, strain MKK1, hits give low values): 0.989
normalized growth (locus YOR265W, strain rbl2, hits give low values): 1.01
normalized growth (locus YOR270C, strain vph1, hits give low values): 1.03
normalized growth (locus YOR290C, strain snf2, hits give low values): 1.03
normalized growth (locus YPL051W, strain arl3, hits give low values): 1
normalized growth (locus YPL078C, strain atp4, hits give low values): 1.04
normalized growth (locus YPL106C, strain sse1, hits give low values): 1.01
normalized growth (locus YPL240C, strain hsp82, hits give low values): 1.02
normalized growth (locus YPL256C, strain CLN2, hits give low values): 1
